Results reported in the supplement of paper PMC10720658.
± gives the standard deviation of the averaged measurements.

These compounds were tested on AEK1 (Tb927.3.2440) (assay: percent reduction in TR-FRET probe signal relative to DMSO control; higher = stronger displacement of ATP-site probe (binding)). Conditions: 1 µM; incubation time 1 h.

**Q.** For `CN1CCC(COc2cnc(-c3cccc(Cn4nc(-c5cccc(C#N)c5)ccc4=O)c3)nc2)CC1`, which “percent reduction in TR-FRET probe signal” value (“percent reduction” below) is on record?
**A.** 6 ± 15%

**Q.** `CNC(=O)CN1CCC(Oc2cc3c(Nc4cccc(Cl)c4F)ncnc3cc2OC)CC1` [Sapitinib (AZD8931)] was tested. Which “percent reduction” value did it give?
**A.** -5.78 ± 5.4%

**Q.** For `COc1cc(Nc2nc3ccccc3nc2NS(=O)(=O)c2ccc(NC(=O)c3ccc(C)c(OC)c3)cc2)cc(OC)c1`, which “percent reduction” value is on record?
**A.** 18.9 ± 14%

**Q.** `OCCn1cc(-c2ccc3c(c2)CC/C3=N\O)c(-c2ccncc2)n1` was tested. Which “percent reduction” value did it give?
**A.** -6.91 ± 7.5%

**Q.** Which “percent reduction” value does the source give for `O=C(O)c1ccc(-c2c[nH]c3ncc(-c4ccccc4)cc23)cc1C1CCCC1` here?
**A.** -2.47 ± 9.6%

**Q.** With `CNC(=O)c1cccc(-c2ccc3c(N4CCOC[C@@H]4C)nc(N4CCOC[C@@H]4C)nc3n2)c1` [Vistusertib (AZD2014)] as the compound, how does the “percent reduction” value read?
**A.** 9.57 ± 9.3%

**Q.** How did the “percent reduction” value turn out when `FC(F)c1nc2ccccc2n1-c1nc(N2CCOCC2)nc(N2CCOCC2)n1` was run?
**A.** -1.21 ± 9.1%

**Q.** For `CCCCOc1c(C(=O)c2c(F)cc(C)cc2F)cnc2[nH]ncc12`, which “percent reduction” value is on record?
**A.** 0.53 ± 8%

**Q.** With `Cc1c[nH]c(-c2cnc(NCCNc3ccc(C#N)cn3)nc2-c2ccc(Cl)cc2Cl)n1.Cl` as the compound, how does the “percent reduction” value read?
**A.** -2.62 ± 8.5%

**Q.** With `N#Cc1c(O)c2c(-c3ccc(-c4ccccc4O)cc3)csc2[nH]c1=O` as the compound, how does the “percent reduction” value read?
**A.** -7.05 ± 2.1%

**Q.** How did the “percent reduction” value turn out when `NC(=O)Nc1sc(-c2ccc(F)cc2)cc1C(N)=O` was run?
**A.** 10.6 ± 8.8%

**Q.** For `CCCS(=O)(=O)Nc1ccc(F)c(C(=O)c2c[nH]c3ncc(-c4ccc(Cl)cc4)cc23)c1F` [Vemurafenib (PLX4032, RG7204)], which “percent reduction” value is on record?
**A.** 4.16 ± 3%

**Q.** `C=CC(=O)Nc1cccc(Sc2nc(Nc3ccc(N4CCN(C)CC4)cc3)ncc2Cl)c1` was tested. Which “percent reduction” value did it give?
**A.** 3.76 ± 18%

**Q.** How did the “percent reduction” value turn out when `Cc1cc(NC(=O)c2cccc(NC(=O)/C=C/CN(C)C)c2)ccc1Nc1nccc(-c2cccnc2)n1` was run?
**A.** -7.17 ± 15%

**Q.** With `CS(=O)(=O)c1ccc(-c2cnc(N)c(C(=O)Nc3ccccc3)n2)cc1` as the compound, how does the “percent reduction” value read?
**A.** 5.23 ± 4.7%

**Q.** Which “percent reduction” value does the source give for `CCNc1nc(Nc2cc(F)c(C(=O)N3CCOCC3)cc2OC)ncc1C(F)(F)F` here?
**A.** 11.9 ± 11%

**Q.** Which “percent reduction” value does the source give for `Cc1ccc(-c2nn(C(C)(C)C)c3ncnc(N)c23)cc1` here?
**A.** -1.9 ± 8.7%

**Q.** How did the “percent reduction” value turn out when `Cc1ccc2nc(NCCN)c3ncc(C)n3c2c1` was run?
**A.** -7.43 ± 3.5%

**Q.** Which “percent reduction” value does the source give for `CCc1ccc(/C=C2/SC(=S)NC2=O)cc1` here?
**A.** -1.24 ± 9.7%

**Q.** Which “percent reduction” value does the source give for `O=C(NC1CCNCC1)c1n[nH]cc1NC(=O)c1c(Cl)cccc1Cl` here?
**A.** -2.75 ± 9.5%

**Q.** For `O=C(O)CCC(=O)Nc1ccc(Br)cn1` [Bikinin], which “percent reduction” value is on record?
**A.** -3.76 ± 0.8%

**Q.** For `C=CC(=O)N1CCCC(n2c(=O)n(-c3ccc(Oc4ccccc4)cc3)c3c(N)ncnc32)C1` (configuration not stated) [ONO-4059 analogue], which “percent reduction” value is on record?
**A.** 4.33 ± 16%

**Q.** For `O=C(Nc1ccccc1C(=O)NC1CCCCNC1=O)c1cc2ccccc2s1` (configuration not stated), which “percent reduction” value is on record?
**A.** -0.533 ± 1.2%

**Q.** Which “percent reduction” value does the source give for `CC[C@@](C)(Nc1ccnc(-c2c[nH]c3ncccc23)n1)C(=O)NCC(F)(F)F` [Decernotinib (VX-509)] here?
**A.** -1.74 ± 4.4%

**Q.** Which “percent reduction” value does the source give for `N#CC[C@H](C1CCCC1)n1cc(-c2ncnc3[nH]ccc23)cn1` here?
**A.** 22.6 ± 7.6%

**Q.** With `O=c1cc(-c2ccccc2)oc2c(O)c(O)ccc12` [7,8-Dihydroxyflavone] as the compound, how does the “percent reduction” value read?
**A.** -6.52 ± 5.7%

**Q.** Which “percent reduction” value does the source give for `CC(C)CCN1c2nc(Nc3cc(F)c(O)c(F)c3)ncc2N(C)C(=O)C1C` (configuration not stated) here?
**A.** -13.7 ± 9.2%

**Q.** How did the “percent reduction” value turn out when `CC[C@@H]1C(=O)N(C)c2cnc(Nc3ccc(C(=O)N[C@H]4CC[C@H](N5CCN(CC6CC6)CC5)CC4)cc3OC)nc2N1C(C)C` [Volasertib (BI 6727)] was run?
**A.** 4.92 ± 1.3%

**Q.** Which “percent reduction” value does the source give for `C[C@@H]1COCCN1c1cc(C2(S(C)(=N)=O)CC2)nc(-c2ccnc3[nH]ccc23)n1` (some centres not stated) here?
**A.** 8.44 ± 6%

**Q.** How did the “percent reduction” value turn out when `COc1cc(Nc2ncc3c(n2)-c2ccc(Cl)cc2C(c2c(F)cccc2OC)=NC3)ccc1C(=O)O` [Alisertib (MLN8237)] was run?
**A.** 2.08 ± 9.1%

**Q.** Which “percent reduction” value does the source give for `CC(C)(C)n1nc(-c2ccc(Cl)cc2)c2c(N)ncnc21` here?
**A.** -1.96 ± 9.6%

**Q.** `Cc1c[nH]c2nc(Nc3ccc(N4CCN(C)CC4)c(F)c3)nc(-c3cccc(CC#N)c3)c12` was tested. Which “percent reduction” value did it give?
**A.** 56.3 ± 2%

**Q.** With `O=C(Nc1cc(C(F)(F)F)cc(C(F)(F)F)c1)c1cc(Cl)ccc1O` as the compound, how does the “percent reduction” value read?
**A.** 8.68 ± 3.7%

**Q.** Which “percent reduction” value does the source give for `O=C1Nc2ccc(I)cc2/C1=C/c1cc(Br)c(O)c(Br)c1` here?
**A.** 8.22 ± 8.7%

**Q.** How did the “percent reduction” value turn out when `CNc1nc(Nc2cnn([C@H]3CCN(C4COC4)C[C@@H]3F)c2Cl)ncc1C(F)(F)F` was run?
**A.** 9.94 ± 3.4%

**Q.** With `Cc1ccc(NC(=O)c2cccc(N(C)C)c2)cc1NC(=O)c1ccc(O)cc1` as the compound, how does the “percent reduction” value read?
**A.** -8.68 ± 4%

**Q.** Which “percent reduction” value does the source give for `C[C@H](Nc1ncnc2nc[nH]c12)c1cc2cccc(Cl)c2c(=O)n1-c1ccccc1` here?
**A.** -9.85 ± 5.9%
